# Source: PubChem
# This is a sample that favours compounds with a hit; in the whole collection about 4.7% have one here.
# SARS 3CLpro inh – SARS-CoV 3CLpro protease inhibitors, primary screen, biochemical, quenched FRET; Replicase polyprotein 1ab (Severe acute respiratory syndrome coronavirus), P0C6X7; recombinant SARS-CoV 3CLpro, quenched FRET peptide cleavage; inhibition, % at 6 µM; 0.14% of 290,000 active; in the data active = inhibition above about 12%
# CCHFV vOTU inh – CCHFV vOTU protease inhibitors, primary screen, biochemical, Pep-AMC substrate, fluorescence; Crimean-Congo hemorrhagic fever virus L polyprotein viral ovarian tumor (vOTU) protease …; inhibition, % at 11.5 µM; 0.55% of 370,000 active; AID 651958, 2012; note: 0% = vehicle wells with enzyme and 100% = no enzyme wells
# RecA intein inh – Mtb RecA intein splicing inhibitors, primary screen, biochemical, fluorescence, HTS; 0.75% of 290,000 active; cell-free RecA intein splicing; AID 2221, 2009; Protein RecA (Mycobacterium tuberculosis (strain ATCC 25618 / H37Rv)), P9WHJ3; inhibition, % (concentration not given with the values); in the data active = inhibition above about 30%;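 note: 0% = vehicle wells and 100% = reference inhibitor control wells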
# DUSP3 inh – VHR1 phosphatase inhibitors, primary screen, biochemical, absorbance, uHTS; 0.52% of 290,000 active; Dual specificity protein phosphatase 3 (Homo sapiens), P51452; recombinant VHR phosphatase, pNPP absorbance; AID 1654, 2009; inhibition, % at 13.3 µM; in the data active = inhibition above about 50%
# Target sequence (P51452 whole entry, looked up): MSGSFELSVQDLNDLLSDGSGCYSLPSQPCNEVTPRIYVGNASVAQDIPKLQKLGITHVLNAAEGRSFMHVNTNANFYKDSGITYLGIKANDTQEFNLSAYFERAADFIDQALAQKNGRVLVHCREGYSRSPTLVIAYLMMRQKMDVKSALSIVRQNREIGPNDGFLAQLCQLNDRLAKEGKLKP
# FBA Mtb inh – Mtb FBA enzyme inhibitors, primary screen, biochemical, fluorescence, strain H37Rv; purified M. tuberculosis FBA, fluorescence read-out; 2.3% of 360,000 active; Fructose-bisphosphate aldolase (Mycobacterium tuberculosis (strain ATCC 25618 / H37Rv)), …; inhibition, % at 1 µM; in the data active = inhibition above about 27%;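 note: 0% = vehicle and 100% = reference inhibitor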
# GDH-TPI inh – GDH-TPI coupling enzyme inhibitors, primary screen, artefact control for M. tuberculosis FBA inhibitor project, biochemical, absorbance, full deck; GDH-TPI coupled enzyme counterscreen, NADH absorbance; 1.2% of 360,000 active; inhibition, % at 4.8 µM;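 note: 0% = DMSO wells and 100% = wells lacking the enzyme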
# * hit, by the source's call; / = not tested or not shown; + = active, no number. Cut-off read from the data, not from the text of the source, unless noted: active = inhibition above about 30%; inactive = the rest.
SMILES,SARS 3CLpro inh,CCHFV vOTU inh,RecA intein inh,DUSP3 inh,FBA Mtb inh,GDH-TPI inh
COc1ccc(-c2cc(C(=O)O)sc2C)cc1,1.9,19.3,-0.5,3.3,1.6,1.2
Cc1ccccc1OCC(=O)NCCNC(=O)c1ccccn1,-8.3,9.0,-3.2,54.4*,3.6,11.2
CN1CCN(c2c(F)cc3c(=O)c(C(=O)O)cn4c3c2OCN4C)CC1,-0.2,-42.2,-1.0,0.9,22.8,7.2
Fc1ccc(/C=N/Nc2ncnc3nc[nH]c23)cc1F,-1.3,-1.8,-3.0,-3.6,-0.8,42.2*
NS(=O)(=O)c1ccc(NC(=S)NNC(=O)c2ccc(Br)o2)cc1,0.6,15.5,2.7,6.2,1.2,32.6*
COCCN(C(=O)CSc1nnc(-c2ccc(C)c(C)c2)o1)c1c(N)n(CC(C)C)c(=O)[nH]c1=O,/,-8.4,0.7,/,-2.2,-3.5
O=C(c1ccc(OC2CCN(CCc3ccccc3)CC2)cc1)N1CCCCC1CCCO (stereo unspecified),-2.3,2.7,-0.8,50.2*,0.8,-3.9
Cc1ccc(C2=C(O)C(=O)C(c3ccc(C)cc3)=C(O)C2=O)cc1,/,8.6,/,/,0.6,7.8
Cc1c(CC(=O)N2CCC(O)CC2)c(=O)oc2cc3c(cc12)CCC1(CCCCC1)O3,/,-156.5,/,/,180.8*,28.6
Cc1ccc(-c2nn3c(C)nnc3c3ccccc23)cc1S(=O)(=O)NCCN1CCOCC1,2.1,-6.5,-3.8,52.4*,1.8,2.8
Cc1ccc(Cc2c(-c3cccc(Cl)c3)nc3c4ccccc4ccn23)cc1,/,1.4,/,/,10.0,/
CCCN=C1N(C)C[C@@H]2[C@@H]3C(=O)N(C)C(=O)[C@@H]3[C@](C)(C(=O)OC)N12,/,-3.5,/,/,2.0,2.1
CCOC(=O)c1ccc(Nc2nc(C(=O)OCC)nc3ccccc23)cc1,-0.4,7.4,1.3,7.3,0.7,35.0*
Cc1cc(C)c(C)c(OCCNCc2ccccc2)c1,1.3,7.0,/,52.0*,0.7,12.7
COC(=O)c1ccccc1NC(=O)c1ccc(-c2ccccc2F)o1,-1.5,-12.1,1.3,14.5,2.3,2.8
N#Cc1nc(-c2ccco2)oc1N1CCCC1,-0.5,-68.7,0.8,0.0,189.5*,-2.8
CCOC(=O)c1c2c(n(C)c1C)C(=O)C(=O)c1ccc(Br)cc1-2,-5.6,22.0,22.9,/,3.8,-13.4
CCCCN1CC(N2CCCC2)CS1(=O)=O (stereo unspecified),/,7.1,/,/,/,/
O=C(Nc1ccc(-c2nc3cc(Cl)ccc3o2)cc1)C1CCCO1 (stereo unspecified),3.9,-4.0,-0.6,11.8,3.8,11.0
C[C@@H]1CCCCO[C@@H](CN(C)Cc2ccc(C(=O)O)cc2)[C@@H](C)CN([C@H](C)CO)C(=O)c2cc(NS(C)(=O)=O)ccc2O1,/,-2.1,/,/,/,/
COc1ccc(N=C(C)C2=C(O)c3ccccc3C2=O)cc1,4.2,-15.3,-2.6,-10.0,1.8,36.4*
C[C@@H]1NS(=O)(=O)[C@H]2C[C@@H]3C=C[C@]2(O3)[C@H]1OC(=O)Nc1ccc(C(F)(F)F)cc1[N+](=O)[O-],/,0.9,/,/,0.8,-4.0
Clc1cncc(Cl)c1N/N=C/c1ccncc1,2.4,29.2,1.9,-1.6,-1.2,36.3*
CN(C)Cc1c(O)ccc2c3c(c(=O)oc12)CCCCC3,7.7,-210.3,-219.4,32.9,+,24.5
Oc1cc(O)cc(-c2cc3ccc(O)cc3o2)c1,/,-82.7,-5.0,/,177.0*,0.0
CCOc1cccc(-c2nnc3n2N=C(c2ccc(OC)cc2)CS3)c1,/,11.3,/,/,/,/
CC1(C)CC(=O)c2c(O)cc(OCC(=O)N3CCN(c4ccc(F)cc4)CC3)cc2O1,3.8,15.0,3.8,-12.2,0.3,12.2
CCN(CC)C(=O)c1sc2nc(-c3ccccn3)[nH]c(=O)c2c1C,/,6.2,-0.5,/,9.0,29.9
